Experimental data published in PubChem BioAssay.
The source made the active and inactive calls.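 How the source made its calls, unless noted: active means fluorescence slope after compound addition differing from the mean of all screened samples at 99.7% confidence, in either direction; inactive means the rest.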

Key:
[1] = inhibitors of TNFa-induced NFkB p65 translocation, primary screen, imaging, HUVEC, MLSMR starter and 10KST1 sets (AID 438;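 active means inhibition above 20% together with a positive visual image hit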;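 further: compound added about 3h40 before a 20 min TNFalpha stimulation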;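 on inhibition: signal is the nuclear over cytoplasmic p65 intensity ratio per well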); conditions: HUVEC TNFa-induced p65 nuclear translocation; cell count: measured here: nuclei count (cytotoxicity indicator), at 2.08 µM; inhibition: at 2 µM, stronger effect = higher value, 0% TNFa-plus-vehicle, 100% no-TNFa wells
[2] = reduction of polyQ htt aggregates in cells – imaging, exon1htt(103Q)mCFP cells, high-content imaging, primary screen (AID 483;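 active means visual image review flags a hit and inhibition of aggregation exceeds 20%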;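 further: compound exposure lasted 3 days before fixation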;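 on nuclei count: percent of the per-plate median nuclei count of sample wells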); conditions: exon1htt(103Q)mCFP cell line, aggregate imaging, at 2 µM; inhibition of aggregation: stronger effect = higher value; nuclei count: measured here: cell count, toxicity
[3] = endothelial E-selectin expression blockers – imaging, HUVEC, immunofluorescence, MLSMR starter and 10KST1 sets, primary screen (AID 487;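 active means visually confirmed hit in the image check and inhibition above 20%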;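 on inhibition: signal is fraction of cell area covered by stained E-selectin grains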;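 on nuclei count: 100% = median nuclei count of all wells on the same plate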); conditions: HUVEC TNFalpha-induced E-selectin immunofluorescence imaging, at 2 µM; inhibition: stronger effect = higher value; nuclei count: measured here: cell number, toxicity
[4] = target: Voltage-gated potassium channel subunit beta-2 (Rattus norvegicus) (UniProt P62483); assay: inhibitors of rat Kvbeta2 reductase activity – biochemical, NADPH fluorescence, primary screen (AID 622;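 active means fluorescence slope higher than the sample average by over 3 SD, cut at about -0.22 in these data, passing the limit was not always enough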;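 further: slope of raw intensity against log time taken from 70 to 1610 s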); conditions: recombinant KvBeta, 4-cyanobenzaldehyde reduction, at 10 µM, stronger effect = higher value
Sequence of Voltage-gated potassium channel subunit beta-2 (Rattus norvegicus) (P62483 whole entry, looked up): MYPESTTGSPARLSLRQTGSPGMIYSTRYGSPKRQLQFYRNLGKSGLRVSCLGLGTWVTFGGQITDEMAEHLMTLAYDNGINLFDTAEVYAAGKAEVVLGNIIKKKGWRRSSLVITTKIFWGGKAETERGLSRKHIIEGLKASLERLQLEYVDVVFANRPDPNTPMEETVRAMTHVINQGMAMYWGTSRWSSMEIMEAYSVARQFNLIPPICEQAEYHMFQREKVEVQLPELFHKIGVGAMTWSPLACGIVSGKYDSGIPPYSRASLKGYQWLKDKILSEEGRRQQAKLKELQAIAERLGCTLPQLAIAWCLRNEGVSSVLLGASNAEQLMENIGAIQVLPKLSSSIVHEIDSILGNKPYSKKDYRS

[5] = target: Voltage-gated potassium channel subunit beta-2 (Rattus norvegicus) (UniProt P62483); assay: enhancers of rat Kvbeta2 NADPH turnover – biochemical, NADPH fluorescence, primary screen (AID 623;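 active means NADPH fluorescence slope more negative than the mean of all samples by about 3 SD, 99.7% confidence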;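 further: fluorescence intensity change per second fitted from 20 to 320 s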); conditions: Recombinant KvBeta, NADPH fluorescence decrease slope, 10 min; at 10 µM; stronger effect = lower value
[6] = target: Alpha-2C adrenergic receptor (Homo sapiens) (UniProt P18825); assay: compounds altering alpha2C-coupled GIRK flux – cell-based, HEK293 alpha2C/GIRK1/2, thallium flux, primary screen (AID 624); conditions: thallium flux BTC fluorescence, at 10 µM, actives lie on both sides;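 further: slope of fluorescence ratio to pre-addition baseline per second over 15 to 24 s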
Sequence of Alpha-2C adrenergic receptor (Homo sapiens) (P18825 whole entry, looked up): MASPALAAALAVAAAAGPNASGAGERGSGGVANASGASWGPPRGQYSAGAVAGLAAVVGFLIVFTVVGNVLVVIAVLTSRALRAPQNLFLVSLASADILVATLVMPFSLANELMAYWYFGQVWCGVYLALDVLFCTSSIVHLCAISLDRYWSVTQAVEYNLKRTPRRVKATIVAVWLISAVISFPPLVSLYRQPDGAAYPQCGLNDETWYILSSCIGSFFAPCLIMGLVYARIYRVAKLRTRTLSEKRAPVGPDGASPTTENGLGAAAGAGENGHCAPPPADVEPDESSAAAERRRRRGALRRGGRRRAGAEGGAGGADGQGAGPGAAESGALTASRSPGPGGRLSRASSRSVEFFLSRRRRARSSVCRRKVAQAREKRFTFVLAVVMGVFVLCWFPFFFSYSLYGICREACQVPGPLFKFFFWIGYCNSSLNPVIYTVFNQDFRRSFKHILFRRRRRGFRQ

[7] = blockers of RIG-like receptor reporter activation – cell-based, Sendai virus stimulus, luciferase, 10K MLSCN set, TLR/RLR signaling modifier project, primary screen (AID 602276;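 active means inhibition at or above 50% at 10 µM; inactive means inhibition below 50%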;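 further: firefly luciferase from ISG56 promoter only with Renilla not read in this screen; 0% = Sendai virus plus DMSO and 100% = medium plus DMSO without virus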); conditions: HEK293 RL24 IRF3 luciferase reporter, at 10 µM, stronger effect = higher value
[8] = TLR3 IRF3 reporter activation blockers – cell-based, poly I:C stimulus, luciferase, 10K MLSCN set, primary screen (AID 602277;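 active means inhibition of the reporter signal at or above 50%; inactive means inhibition below 50%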); conditions: HEK293-TLR3 RL24 IRF3 luciferase reporter, at 10 µM, stronger effect = higher value

Row | Structure (SMILES) | cell count [1] | inhibition [1] | inhibition of aggregation [2] | nuclei count [2] [%] | inhibition [3] | nuclei count [3] [%] | fluorescence slope [4] | NADPH fluorescence slope [5] | slope [6] | inhibition [7] | inhibition [8]
1 | Cc1ccc(-n2c(-c3ccncc3)nnc2-c2cccs2)cc1 | 456 | -3.2% (inactive) | -22.5% (inactive) | 104 | -55.2% (inactive) | 119 | -0.384 (inactive) | -4.2e-05 (inactive) | 0.0046 (inactive) | 11.8% (inactive) | 12.5% (inactive)
2 | CN(CC(=O)NCCC1=CCCCC1)S(=O)(=O)c1ccc2c(c1)CCC(=O)N2 | 603 | 16.1% (inactive) | 19% (inactive) | 111 | -110% (inactive) | 141 | -0.505 (inactive) | 1.1e-05 (inactive) | 0.00584 (inactive) | -4.9% (inactive) | 16.8% (inactive)
3 | CC(=O)Nc1ccc(N=Cc2ccc[nH]2)cc1 | 362 | 3.4% (inactive) | -8.9% (inactive) | 108 | 9.1% (inactive) | 99.4 | -0.264 (inactive) | -1.6e-05 (inactive) | 0.00576 (inactive) | 9.12% (inactive) | -21% (inactive)
4 | Cc1cc(C(F)(F)F)nc(NCc2cccnc2)n1 | 597 | -31.3% (inactive) | -19.1% (inactive) | 97.7 | -79.3% (inactive) | 120 | -0.529 (inactive) | 1.9e-05 (inactive) | 0.00686 (inactive) | -7.81% (inactive) | -18.3% (inactive)
5 | CCc1ccccc1N1CC23C=CC(O2)C(C(=O)O)C3C1=O (centres undefined) | 591 | -3.4% (inactive) | -8.2% (inactive) | 103 | -23.4% (inactive) | 105 | -0.515 (inactive) | -2.2e-05 (inactive) | 0.00685 (inactive) | 12.3% (inactive) | 36.8% (inactive)
6 | Cn1c(SCc2nnc3n2CCCCC3)nc2ccccc21 | 252 | -15.3% (inactive) | -3.3% (inactive) | 94.7 | -94.2% (inactive) | 127 | -0.433 (inactive) | -2.7e-05 (inactive) | 0.00588 (inactive) | 14% (inactive) | 20% (inactive)
7 | CCc1ccccc1OCCCCN1CCCC1 | 454 | -4.1% (inactive) | 10.6% (inactive) | 89.5 | -88.7% (inactive) | 75.1 | -0.518 (inactive) | -4.4e-05 (inactive) | 0.00548 (inactive) | -4.55% (inactive) | -12.9% (inactive)
8 | O=C(Nc1ccccc1)c1cnc2n(c1=O)CCS2 | 734 | -18.7% (inactive) | 11.2% (inactive) | 106 | -25.4% (inactive) | 121 | -0.517 (inactive) | -3.2e-05 (inactive) | 0.0079 (inactive) | -16.4% (inactive) | -44.7% (inactive)
9 | COc1cccc(C(=O)CN2CCC(NC(=O)NC3CCCCC3)CC2)c1 | 513 | -25.5% (inactive) | 10.5% (inactive) | 51.6 | -26.9% (inactive) | 114 | -0.393 (inactive) | -3.8e-05 (inactive) | 0.00349 (inactive) | 7.64% (inactive) | -12.8% (inactive)
10 | COC(=O)c1ccccc1S(=O)(=O)NC(=O)c1ccccc1 | 368 | -2.8% (inactive) | -12.4% (inactive) | 96.8 | -26% (inactive) | 114 | -0.593 (inactive) | -3.3e-08 (inactive) | 0.00588 (inactive) | 13.5% (inactive) | 24.3% (inactive)
11 | O=C(c1cc(C2CC2)on1)N1CCN(C(c2ccccc2)c2ccccc2)CC1 | 731 | -3.5% (inactive) | 25% (inactive) | 82 | -61% (inactive) | 89.3 | -0.573 (inactive) | -7.4e-06 (inactive) | 0.00569 (inactive) | 7.04% (inactive) | 35.9% (inactive)
12 | CCC(=O)N1CCc2cc(S(=O)(=O)CCC(=O)Nc3ccc(F)c(F)c3)ccc21 | 571 | 5.2% (inactive) | 6.1% (inactive) | 96 | -68.8% (inactive) | 111 | -0.423 (inactive) | -1.2e-05 (inactive) | 0.00293 (inactive) | -11.6% (inactive) | -3.44% (inactive)
13 | Cn1c(=O)c2c(nc(NCCCO)n2CCc2ccccc2)n(C)c1=O | 422 | 9.7% (inactive) | -11.3% (inactive) | 105 | -27.9% (inactive) | 103 | -0.506 (inactive) | 4.3e-05 (inactive) | 0.00351 (inactive) | -9.22% (inactive) | 4.62% (inactive)
14 | CCOc1ccc2ccccc2c1C(=O)N1CCN(c2ccccc2)CC1 | 287 | -3% (inactive) | 41.9% (inactive) | 15.6 | 44.7% (inactive) | 64.1 | -0.423 (inactive) | -1.3e-05 (inactive) | 0.0036 (inactive) | 46.4% (inactive) | 56.3% (active)
15 | O=C(Nc1ccccc1C(=O)N1CCOCC1)C1CCC(=O)N1C1CCCC1 (centres undefined) | 229 | 14.7% (inactive) | 8.7% (inactive) | 79.1 | -48.2% (inactive) | 110 | -0.425 (inactive) | -4.5e-05 (inactive) | 0.00481 (inactive) | 4.86% (inactive) | 7.23% (inactive)
16 | COc1ccc(N2CCN(C(=O)COc3ccc4ccccc4c3)CC2)cc1 | 737 | 7.3% (inactive) | 7.5% (inactive) | 93.8 | -29.6% (inactive) | 111 | -0.468 (inactive) | -5.8e-05 (inactive) | 0.00617 (inactive) | 4.32% (inactive) | 10.9% (inactive)
17 | COc1ccc(C2CC(c3cccc(C)c3)n3ncnc3N2)cc1 (centres undefined) | 595 | 5.1% (inactive) | 0% (inactive) | 97.8 | 4% (inactive) | 111 | -0.569 (inactive) | 1.9e-05 (inactive) | 0.00625 (inactive) | -16.2% (inactive) | 2.59% (inactive)
18 | Cc1csc(SCc2nc3sc4c(c3c(=O)[nH]2)CCC4)n1 | 562 | 1.9% (inactive) | 0.1% (inactive) | 116 | -229% (inactive) | 171 | -0.553 (inactive) | -1.4e-05 (inactive) | 0.00536 (inactive) | 13% (inactive) | 1.21% (inactive)
19 | Cc1ccc(CCNC(=O)CC2Oc3ccc(C)cc3NC2=O)cc1 (centres undefined) | 644 | 5.5% (inactive) | -11.9% (inactive) | 105 | -33.5% (inactive) | 124 | -0.558 (inactive) | 1.2e-05 (inactive) | 0.00676 (inactive) | -18.4% (inactive) | 2.52% (inactive)
20 | CCN1CCN(c2ncnc3c2cnn3-c2ccc(C)cc2C)CC1 | 561 | 1.3% (inactive) | -28.5% (inactive) | 94.2 | 1.5% (inactive) | 112 | -0.538 (inactive) | -1.4e-05 (inactive) | 0.00772 (inactive) | 10.8% (inactive) | 18.9% (inactive)
21 | Cc1onc(-c2c(Cl)cccc2Cl)c1C(N)=O | 406 | 6.3% (inactive) | -2.8% (inactive) | 98.3 | -52% (inactive) | 98.7 | -0.5 (inactive) | 2.7e-05 (inactive) | 0.00603 (inactive) | -11.6% (inactive) | 7.29% (inactive)
22 | CCCCN(Cc1cc2cc(OC)ccc2[nH]c1=O)C(=O)c1ccccn1 | 339 | -17.9% (inactive) | -18.3% (inactive) | 101 | -11.8% (inactive) | 89.4 | -0.332 (inactive) | -6.3e-05 (inactive) | 0.00511 (inactive) | -4.21% (inactive) | 98.1% (active)
23 | COc1ccc(NC(=O)CCc2nc(-c3ccccc3F)no2)cc1 | 729 | -1.7% (inactive) | 30% (active) | 94.6 | -8.4% (inactive) | 115 | -0.47 (inactive) | -2.2e-05 (inactive) | 0.00593 (inactive) | 4.66% (inactive) | 10.4% (inactive)
24 | COc1cccc2cc(C(=O)C3=C(O)C(=O)N(CCCN4CCOCC4)C3c3ccncc3)oc12 (centres undefined) | 463 | 0.9% (inactive) | -8.5% (inactive) | 103 | -14.9% (inactive) | 120 | -0.478 (inactive) | -7.1e-05 (inactive) | 0.00372 (inactive) | -11.8% (inactive) | 10.6% (inactive)
25 | CCc1nnc(NC(=O)CSc2nnc(-c3ccc(OC)cc3)n2C)s1 | 648 | 14.3% (inactive) | 21.9% (inactive) | 66.3 | 5.4% (inactive) | 112 | -0.609 (inactive) | -3e-05 (inactive) | 0.00434 (inactive) | 12.5% (inactive) | 20.1% (inactive)
26 | O=c1[nH]c(N2CCCCC2)nc2c1CCCC2 | 581 | 0.9% (inactive) | 5.9% (inactive) | 107 | 9.4% (inactive) | 102 | -0.265 (inactive) | -2.4e-05 (inactive) | 0.00576 (inactive) | 17% (inactive) | 12.8% (inactive)
27 | CCOC(=O)Nc1ccc(NS(=O)(=O)c2ccc(C)cc2)cc1 | 342 | -0.8% (inactive) | -13.3% (inactive) | 114 | -108% (inactive) | 134 | -0.507 (inactive) | 8.9e-06 (inactive) | 0.00595 (inactive) | 1.72% (inactive) | 9.39% (inactive)
28 | c1ccn2c(SCc3cn4ccsc4n3)nnc2c1 | 586 | -7.3% (inactive) | 19.5% (inactive) | 90.6 | -20.5% (inactive) | 111 | -0.544 (inactive) | 2.4e-05 (inactive) | 0.00536 (inactive) | -1.63% (inactive) | -34.1% (inactive)
29 | CCC(Sc1ncccc1C(=O)O)C(=O)N1CCCC1 (centres undefined) | 597 | 10% (inactive) | 32.9% (inactive) | 93.4 | 5% (inactive) | 116 | -0.372 (inactive) | -4.6e-05 (inactive) | 0.00559 (inactive) | 5.91% (inactive) | 15.4% (inactive)
